# The list is not random: actives were taken first. Their share in the collection is about 4.6%.
# SKKanGAS inh: S. pyogenes SKKanGAS growth inhibitors in kanamycin, primary screen, streptokinase expression inhibitor project, SKKanGAS strain, BacTiter-Glo luminescence | 6 h | hit rate 1.3% among 300,000 | inhibition, % at 7.5 µM | AID 1662, 2009;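 active means mean replicate score, as percent of positive control median, at least 50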;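 further: strain carries kanamycin resistance gene driven by streptokinase promoter and grows in 40 µg/ml kanamycin; loss of luminescence reflects streptokinase promoter inhibition or plain growth inhibition; 0% = median of DMSO wells and 100% = positive control at its reference dose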
# TIM10 inh: growth inhibitors of isogenic TIM10 control yeast, primary screen, counter-screen for tim10-1 yeast inhibitor project, luminescence, uHTS; S. cerevisiae TIM10 strain growth, BacTiter-Glo luminescence, 24 h; inhibition, % at 10 µM; hit rate 1.4% among 330,000;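 active means inhibition of 40% or more at the single tested concentration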;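 further: wild-type TIM10 isogenic control strain grown at permissive 25 °C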
# tim10-1 inh: growth inhibitors of tim10-1 mutant yeast, primary screen, luminescence, uHTS. S. cerevisiae tim10-1 ts strain growth, BacTiter-Glo, 24 h. inhibition, % at 20 µM. hit rate 2.2% among 330,000. AID 463190, 2010;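 active means inhibition of at least 40%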;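 further: mutant grown at 25 °C; 0% = DMSO wells with yeast and 100% = wells holding no yeast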
# PfHsp90 yeast 2: growth inhibition of PfHsp90-expressing yeast, primary screen, antimalarial PfHsp90 inhibitor project, S. cerevisiae, BacTiter-Glo luminescence, single point, set 2. BacTiter-Glo ATP, 48 h; yeast lacking PDR1 and PDR3 efflux regulators. hit rate 0.32% among 310,000. inhibition, % at 9.4 µM. AID 504621, 2011;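 active means every replicate shows inhibition above about 80%, whatever the replicate mean, limit read from the data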;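 further: 0% = DMSO neutral controls and 100% = 20 µM radicicol positive controls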
# NLRP3 yeast inh: NALP3 inflammasome inhibitors in reconstituted yeast, primary screen, luminescence, uHTS. inhibition, % at 10 µM. Yeast reconstituted NLRP3/ASC/caspase-1, beta-gal luminescence, 24 h. hit rate 0.39% among 330,000;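 active means inhibition of 50% or more; inactive means inhibition below 50%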;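 further: plate controls were induced DMSO wells for no effect and uninduced yeast grown without galactose for full effect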
# tim23-1 inh: growth inhibitors of tim23-1 mutant yeast, primary screen, luminescence, uHTS; hit rate 1.3% among 330,000; S. cerevisiae tim23-1 growth, BacTiter-Glo luminescence, 24 h; inhibition, % at 20 µM;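 active means growth inhibition of the mutant yeast at or above 50%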;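 further: temperature-sensitive mutant grown at 25 °C; plate controls were DMSO-treated mutant yeast for no effect and medium wells lacking yeast for full effect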
# TIM10 conf: growth inhibitors of wild-type TIM10 yeast, confirmation, counter-screen for tim10-1 synthetic lethality project, single concentration, luminescence, S. cerevisiae; shares compounds with TIM10 inh; S. cerevisiae tim10 strain growth, BacTiter-Glo luminescence, 24 h; inhibition, % at 10 µM; hit rate 63% among 4,600; AID 463215, 2010;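 active means inhibition of yeast growth at or above a set limit in either of two replicates at 10 µM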;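 further: this counterscreen used the strain with wild-type TIM10; 0% = yeast with DMSO and 100% = medium wells lacking yeast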
# Starred values were filed as active, the others as inactive; ? = inconclusive; nt = not tested or not shown.
SMILES,SKKanGAS inh,TIM10 inh,tim10-1 inh,PfHsp90 yeast 2,NLRP3 yeast inh,tim23-1 inh,TIM10 conf
Cc1ccc(Cl)cc1NC(=S)N1CCC(c2ccccc2)C1 (stereo not given),-1,52*,37,0,26,14,37*
Cc1ccc2cccc(OCc3ccc(F)cc3)c2n1,2,1,17,5,15,28,nt
C/C(=N\OCC(=O)N/N=C/c1ccc(C)cc1O)c1cccs1,33,53*,18,-22,13,18,26
COc1ccc(NC(C)C(=O)Nc2cc(C(F)(F)F)ccc2N2CCOCC2)c(OC)c1 (stereo not given),-18,41*,28,-3,11,33,15
c1ccc(Cn2c(-c3ccco3)nc3nc4ccccc4nc32)cc1,11,43*,35,-4,14,27,-21
O=C(NNC(=O)c1cc(Cl)ccc1O)c1cccc(S(=O)(=O)N2CCOCC2)c1,-1,-1,4,5,12,-4,nt
CCN1C(=O)/C(=C\N(C)C)c2ccccc21,-1,2,14,nt,-10,-1,nt
O=C(C1CCC(Cn2c(=S)[nH]c3ccccc3c2=O)CC1)N1CCN(c2ccccc2)CC1 (stereo not given),?,46*,26,nt,7,31,37*
CC(=O)Nc1ccc(NC2=C(Cl)C(=O)c3ccccc3C2=O)cc1,28,33,26,nt,-3,29,nt
Cc1ccc(C(=O)Nc2ccc(F)cc2)cc1NC1=NC2CS(=O)(=O)CC2S1 (stereo not given),-1,0,-28,-2,16,-7,nt
CCCCN1C(=O)C(=O)N(CC(=O)Nc2cc(Cl)ccc2OC)C1=O,nt,11,19,1,11,32,nt
CCOc1ccc2[nH]c3ncccc3c(=O)c2c1,4,6,-2,17,32,11,nt
Cc1ccc(Cn2cnc3ccccc32)cc1C,19,40*,1,6,40,19,20
COc1ccccc1NC(=S)NC(=O)CCc1ccccc1,-7,28,31,7,23,46,nt
CCOC(=O)CSc1nnc(-c2ccoc2C)n1-c1ccc(OCC)cc1,0,45*,37,-1,1,25,-5
Cc1cc(Nc2ccc3c(c2)OCCO3)c2cc(Cl)ccc2n1,-14,11,25,17,17,17,nt
CCc1cc2c(=O)c(-c3nc(C)cs3)coc2cc1O,-9,10,5,-25,21,-5,nt
CCCC(=O)Nc1ccc(NC(=O)c2ccccc2)nc1,11,4,-5,4,-11,8,nt
CC(=O)c1ccc(NC(=S)Nc2ccc(Br)c(Cl)c2)cc1,95*,42*,37,26,3,44,24
CS(=O)(=O)c1sc2nc(-c3cccs3)cc(-c3ccccc3)c2c1N,41,34,18,-9,1,7,nt
CCc1cccc(C)c1NC(=S)NCC1CCN(c2ccc(OC)cc2)C1 (stereo not given),11,57*,27,-38,12,36,59*
CCN1C(=O)C(=Cc2cccc(OC)c2Oc2ccc([N+](=O)[O-])cc2[N+](=O)[O-])SC1=S,9,44*,25,-16,15,42,6
CCC(C(=O)Nc1cc(C)nn1-c1nc(C)cc(C)n1)c1ccccc1 (stereo not given),30,44*,26,9,16,16,-1
O=S(=O)(c1ccc2c(c1)OCCO2)N1CCN(Cc2ccccc2)CC1,8,43*,26,-6,17,49,30
CC(C)(C)C1CCC(CN2C(Nc3ccccc3)=NC[C@@H]2Cc2ccccc2)CC1 (stereo not given in full),nt,49*,25,-19,36,47,53*
COc1ccccc1NC(=O)CC1S/C(=N/N=C(\C)C2CCCCC2)NC1=O (stereo not given),25,19,29,17,11,23,nt
CCOC(=O)c1c(-c2ccco2)csc1NC(=O)COC(=O)c1cnc(C)cn1,42,23,21,-7,6,12,nt
